# MCF10A rereplic = induces DNA re-replication in MCF 10a normal breast cells. MCF 10A DNA re-replication, Hoechst nuclear intensity, 48 h. AID 624296. actives 2.9% (n = 350,000). Potency, µM (titrated, usually from 46.1 µM), actives largely listed as activators; note: nearly all actives have a fitted effect of over 50% in size
# PTAP TSG101 blk = blocks PTAP/TSG101 interaction to inhibit HIV-1 budding. Q99816. Fluorescence polarization, FITC-PTAP peptide / Tsg101 binding. Potency, µM (doses to about 115 µM), hits mostly inhibitors. 340,000 tested, under 10 active; active = well fitted inhibition curve with a large enough effect in the main read-out, with a control signal flat, not every such curve was filed as active; inconclusive = small, poorly fitted or top-dose-only effect, or effect the other way, or a change in a side signal; inactive = no such curve, though single readings can be large or run the other way
# Target sequence (Q99816 whole entry, looked up): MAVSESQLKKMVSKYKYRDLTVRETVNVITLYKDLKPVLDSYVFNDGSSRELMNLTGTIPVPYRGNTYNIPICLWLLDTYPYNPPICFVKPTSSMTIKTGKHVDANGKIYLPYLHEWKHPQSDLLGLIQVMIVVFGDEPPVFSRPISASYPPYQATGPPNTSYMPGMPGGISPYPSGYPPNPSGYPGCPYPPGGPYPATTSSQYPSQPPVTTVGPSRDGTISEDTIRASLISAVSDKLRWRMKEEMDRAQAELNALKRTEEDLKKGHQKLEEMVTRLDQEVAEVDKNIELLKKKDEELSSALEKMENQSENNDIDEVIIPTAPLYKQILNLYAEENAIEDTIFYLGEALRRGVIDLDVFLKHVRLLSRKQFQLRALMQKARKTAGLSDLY
#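 Steps: Tsg101 binding domain dispensed (10 uM final), compounds pinned in DMSO, FITC-labeled PTAP-motif peptide added (50 nM final); after 20 min binding at room temperature, polarization measured.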
# KB-3-1 cytotox = KB-3-1 parental cell cytotoxicity | KB-3-1 viability, CellTiter-Glo ATP luminescence, 72 h | Potency, µM (doses to about 46.1 µM), actives largely listed as cytotoxic | actives 1.4% (n = 400,000); note: nearly all actives have a fitted effect of over 60% in size
#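 KB-3-1 cells, DMEM (no phenol red) + 10% FBS; compound by pin transfer, 72 h, 37 °C. Readout: CellTiter-Glo luminescence after 10 min. Data normalized, curve-fitted.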
# RGS4 inh = human RGS4 inhibition; P49798; Potency, µM (top dose mostly 114 µM), actives largely listed as inhibitors; Transcreener GDP fluorescence polarization, RGS4-accelerated GTP hydrolysis; actives 0.039% (n = 390,000); note: nearly all actives have a fitted effect of over 75% in size
#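 MLSMR compounds (23 nl, pin-transferred) preincubated 10 min at room temperature with a 500nM (2x) first reagent, then RGS4 at 900nM (2x) plus Transcreener GDP mix added; fluorescence polarization (620/688 nm) read before and after 90 min at 30 °C.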
# KB-V1 MDR tox = kills drug-selected multidrug resistant KB-V1 cells; KB-V1 MDR cells viability, CellTiter-Glo, 72 h; Potency, µM (titrated, usually from 46.1 µM), hits mostly cytotoxic; actives 3.4% (n = 400,000); note: nearly all actives have a fitted effect of over 60% in size
#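 In this primary screen, KB-V1 cells overexpressing P-gp are incubated with library compounds (lowest to highest concentration) for 72 h at 37 degrees C before a luminescent ATP viability read.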
# SW480 rereplic = DNA re-replication induction in SW480 cells; SW480 DNA re-replication, Hoechst DNA content imaging, 48 h; Potency, µM (doses to about 46.1 µM), hits mostly activators; actives 1.8% (n = 340,000); note: nearly all actives have a fitted effect of over 55% in size
#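 DNA re-replication was detected as more nuclei of elevated Hoechst intensity after 48 hr exposure to compound (23 nL pinned per well of 250 cells).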
# Numbers stand for hits; . = inactive; ? = inconclusive; / = no result shown; [ ] = dose if it differs, or a comment. An excerpt weighted towards active compounds, which were near 6.6% of everything screened. Unless noted, calls come from the whole dose curve; as a rule, active = well fitted curve in the direction sought with a large enough effect; inconclusive = small, poorly fitted or top-dose-only effect, or another doubt; inactive = no such curve, though single readings can be large; an effect the other way counts as inactive or inconclusive.
SMILES,MCF10A rereplic,PTAP TSG101 blk,KB-3-1 cytotox,RGS4 inh,KB-V1 MDR tox,SW480 rereplic
Nc1cc(=O)[nH]c2c1CCC2,/,/,?,/,.,/
COc1ccc2cc3cc(C(=O)N4CCN(c5ccccc5F)CC4)oc3nc2c1,/,/,.,.,.,/
CCOC(=O)C1CCCN(c2ncnc3c2cnn3-c2ccc(C)c(Cl)c2)C1 (configuration not stated),/,/,.,.,?,/
CCN1CCN(CC(=O)Nc2nc3ccccc3s2)CC1,.,.,.,.,.,.
COC(=O)c1c(NC(=O)c2ccco2)sc2c1C(C(=O)OC)CC2 (configuration not stated),.,.,.,.,18µM,.
COCCOC(=O)C1=C(C)NC(C)=C(C(=O)OC(C)C)C1c1cccc([N+](=O)[O-])c1 (configuration not stated),?,.,.,.,.,.
Cc1sc2ncnc(N3CCC(C(=O)NNC(=O)COc4ccccc4F)CC3)c2c1C,?,.,.,.,.,.
Cc1c(NC2(c3nnnn3-c3ccc(Br)cc3)CCCCC2)c(=O)n(-c2ccccc2)n1C,.,.,.,.,3.7µM,.
Cn1c(Cl)c(C(=O)Nc2ccccc2)c2ccccc21,.,.,.,.,.,.
Cc1n[nH]c(=S)n1/N=C/c1ccccc1OCc1ccc(Cl)cc1,.,.,?,.,11.6µM,?
COc1ccc(-c2cc(NC=O)c3ncc(-c4ccc(OC)c(OC)c4)n3c2)c(OC)c1,/,/,0.651µM,/,1.16µM,/
Cc1cc(NC(=O)c2ccc(NC(=O)c3cccs3)cc2)no1,.,.,.,?,15µM,.
CCO[C@@H]1OC(C(=O)NCc2ccccc2)=C[C@H](c2ccc(C(F)(F)F)cc2)[C@H]1CCCO,2.9µM,?,.,.,.,?
Cc1ccc(S(=O)(=O)NCc2ccccn2)c(C)c1,?,.,.,.,.,?
COc1ccc(NS(=O)(=O)c2cc(NC(=O)Cc3cccs3)ccc2C)cc1,16µM,.,.,.,.,?
Cc1cccc(OCC(=O)N2CCC(c3nc4ccccc4o3)CC2)c1C,/,/,/,.,/,/
O=C(Nc1ccccc1Cl)c1ccc(F)c(S(=O)(=O)NCc2ccc(Cl)c(Cl)c2)c1,/,/,/,.,/,/
Cc1ccc(-c2cc(C(=O)NCCCn3ccnc3)c3cc(Br)ccc3n2)o1,.,.,.,?,21µM,?
O=Cc1ccc(OCCCOc2cccc3cccnc23)cc1,.,.,.,.,.,.
COc1cc(-c2noc(-c3ccc(NCc4ccco4)c([N+](=O)[O-])c3)n2)cc(OC)c1OC,/,/,.,.,.,/
Cc1ccc(C(=O)OCn2ncc(Cl)c(Cl)c2=O)cc1,3.66µM,.,4.61µM,.,?,?
O=C(Nc1ccncc1)c1cccc(S(=O)(=O)N2CCc3ccccc32)c1,.,.,?,.,?,?
CCCCCCOc1ccc(OC(=O)c2ccncc2)cc1,23.1µM,.,.,.,.,?
CCOc1cc(C#N)c(NC(=O)c2ccco2)cc1OCC,?,.,6.5µM,.,?,9.2µM
COc1c(C=O)c2c(c(OC)c1OC)-c1ccc(OC)c(=O)cc1C(NC(C)=O)CC2 (configuration not stated),?,.,0.0092µM,.,?,0.1µM
SMILES,MCF10A rereplic,PTAP TSG101 blk,KB-3-1 cytotox,RGS4 inh,KB-V1 MDR tox,SW480 rereplic
N#C/C(=C\c1cn(Cc2ccccc2F)c2ccccc12)C(=O)NCc1ccco1,18µM,.,.,.,.,.
O=[N+]([O-])c1ccc(/C=N/Nc2nc(N3CCCCC3)nc(N3CCCCC3)n2)cc1,.,.,.,.,.,.
COc1ccc2nc(SCC(=O)N3CC(=O)Nc4ccccc43)c(C#N)cc2c1,2.8µM,.,2.6µM,.,?,5µM
Cc1ccnc(SCC(=O)c2ccc(Br)cc2)c1C#N,?,.,?,.,.,?
CCCOc1ccc(-c2cc(C(F)(F)F)c(C#N)c(SCCC(=O)O)n2)cc1,/,/,.,.,.,/
CCc1cccc(-n2c(=O)c3cccnc3n2CC(=O)Nc2ccc(F)c(C)c2)c1,/,/,/,.,/,/
